PubChem BioAssay
Activity calls are given as the source filed them. Unless noted, no rule for the calls is given here.

How the values were obtained:
[1] = HepG2 liver cancer cell viability effects, profiling panel, resazurin fluorescence, 24 h, PK04 Diversity Set (AID 1172); settings: higher = more signal; also: test concentration not given here
[2] = basal S. cerevisiae growth modulation, no modifier, primary screen, OD600, strain BY4716, 24 h, basal condition (AID 1173); settings: OD600, 24 h, higher = more signal, called active from +8 up or from −8 down
[3] = MM1S myeloma cell viability, profiling panel, resazurin fluorescence, basal, 24 h, PK04 Diversity Set (AID 1174); settings: higher = more signal, called active from +8 up or from −8 down;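 also: MM1S multiple myeloma cell line; test concentration not given here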
[4] = biological target: Dihydroorotate dehydrogenase (quinone), mitochondrial (Plasmodium falciparum (isolate 3D7)) (UniProt Q08210); test: PfDHODH enzyme inhibitors, primary screen, biochemical, C-terminal His tag, absorbance 600 nm (AID 1175); settings: DCIP absorbance 600 nm, higher = more signal, called active from +8 up or from −8 down;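 also: recombinant parasite enzyme with a five histidine tag at its C terminus; test concentration not given here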
Dihydroorotate dehydrogenase (quinone), mitochondrial (Plasmodium falciparum (isolate 3D7)), sequence (Q08210 whole entry, looked up): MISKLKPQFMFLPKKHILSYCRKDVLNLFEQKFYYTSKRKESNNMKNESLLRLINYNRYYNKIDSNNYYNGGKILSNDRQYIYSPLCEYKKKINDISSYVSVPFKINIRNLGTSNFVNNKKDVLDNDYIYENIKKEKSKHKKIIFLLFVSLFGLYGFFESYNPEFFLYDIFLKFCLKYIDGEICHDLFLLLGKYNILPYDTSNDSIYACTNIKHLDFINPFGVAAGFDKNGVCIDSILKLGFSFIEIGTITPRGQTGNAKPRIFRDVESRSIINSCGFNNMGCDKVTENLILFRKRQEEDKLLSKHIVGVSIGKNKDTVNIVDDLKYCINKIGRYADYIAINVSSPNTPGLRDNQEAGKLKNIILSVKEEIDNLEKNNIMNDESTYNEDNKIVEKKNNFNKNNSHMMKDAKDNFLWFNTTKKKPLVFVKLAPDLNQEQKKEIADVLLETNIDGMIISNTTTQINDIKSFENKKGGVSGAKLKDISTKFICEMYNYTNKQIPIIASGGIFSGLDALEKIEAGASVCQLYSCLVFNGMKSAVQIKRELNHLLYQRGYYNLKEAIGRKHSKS

[5] = P. aeruginosa biofilm formation inhibitors, primary screen, strain PAO1, LB-PBS medium, absorbance 600 nm (AID 1176); also: test concentration not given here; settings: P. aeruginosa PAO1 growth/biofilm, A600, 12 h; higher = more signal
[6] = S. cerevisiae RM11-1a growth modifiers, primary screen, strain RM11-1a, OD600, basal, 24 h (AID 1177); settings: OD600, 24 h, higher = more signal, called active from +8 up or from −8 down;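 also: cultures grown under basal conditions with no added stressor; test concentration not given here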
[7] = E. coli acrAB mutant growth effects, primary screen, E. coli filamentation inducers, strain DRC39, OD650, 24 h (AID 1178); settings: higher = more signal, called active from +8 up or from −8 down;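 also: growth measured as culture turbidity by optical density at 650 nm; test concentration not given here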
[8] = E. coli acrAB mutant growth effects, primary screen, E. coli filamentation inducers, strain DRC39, OD650, 48 h (AID 1179);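 also: screen aims at cell division blockers that make cells filament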; settings: E. coli DRC39 delta-acrAB growth, higher = more signal, called active from +8 up or from −8 down
[9] = RPMI8226 myeloma cell viability, profiling panel, resazurin fluorescence, basal, 24 h, PK04 Diversity Set (AID 1180); settings: higher = more signal;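 also: RPMI8826 multiple myeloma cell line at 5000 cells per well; test concentration not given here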
[10] = biological target: E3 ubiquitin-protein ligase XIAP (Homo sapiens) (UniProt P98170); test: XIAP binders, primary screen, biophysical, small-molecule microarray, fluorescence 635 nm (AID 1181); settings: small-molecule microarray binding, higher = more signal;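 also: score merges 667 nm emission and signal to noise over triplicate slides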
E3 ubiquitin-protein ligase XIAP (Homo sapiens), sequence (P98170 whole entry, looked up): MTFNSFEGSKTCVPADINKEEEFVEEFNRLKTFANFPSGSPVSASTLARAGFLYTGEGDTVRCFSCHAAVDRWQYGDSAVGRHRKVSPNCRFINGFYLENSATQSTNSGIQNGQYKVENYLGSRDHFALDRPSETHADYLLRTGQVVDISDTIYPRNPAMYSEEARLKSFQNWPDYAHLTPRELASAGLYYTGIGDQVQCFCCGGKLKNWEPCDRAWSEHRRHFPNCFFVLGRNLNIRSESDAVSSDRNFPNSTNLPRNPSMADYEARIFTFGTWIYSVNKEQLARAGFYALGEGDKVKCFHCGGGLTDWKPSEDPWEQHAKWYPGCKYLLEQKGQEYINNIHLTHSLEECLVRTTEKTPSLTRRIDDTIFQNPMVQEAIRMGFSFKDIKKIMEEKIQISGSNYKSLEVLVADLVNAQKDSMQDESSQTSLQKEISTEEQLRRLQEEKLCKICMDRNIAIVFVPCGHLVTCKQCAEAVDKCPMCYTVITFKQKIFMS

**Q.** Which z-score [1] does the source give for `CN(C)CCCNC(=O)[C@@H]1c2ccccc2C(=O)N(CC23CC4CC(CC(C4)C2)C3)[C@H]1c1ccc(CO)cc1` here?
**A.** -0.701

**Q.** What about the z-score [2] of the same molecule?
**A.** -3.33 (inactive)

**Q.** What about the z-score [3] of the same molecule?
**A.** -0.809 (inactive)

**Q.** What about the composite z-score [4] of the same molecule?
**A.** -0.184 (inactive)

**Q.** And the z-score [5]?
**A.** 0.0435 (inactive)

**Q.** And the z-score [6]?
**A.** 0.28 (inactive)

**Q.** What about the z-score [7] of the same molecule?
**A.** 0.309 (inactive)

**Q.** What about the z-score [8] of the same molecule?
**A.** 0.401 (inactive)

**Q.** And the z-score [9]?
**A.** -0.692

**Q.** And the composite z-score [10]?
**A.** 0.0973

**Q.** What does the source list for `O=C1O[C@@H](c2ccccc2)[C@@H](c2ccccc2)N2[C@@H](c3ccc(O)cc3)[C@]3(C(=O)Nc4ccccc43)[C@@H](C(=O)Nc3nc4ccccc4s3)[C@H]12`?
**A.** z-score [1]: -1.66; z-score [2]: -0.505 (inactive); z-score [3]: -3.11 (inactive); composite z-score [4]: 0.162 (inactive); z-score [5]: 2.43 (inactive); z-score [6]: 0.72 (inactive); z-score [7]: -0.0021 (inactive); z-score [8]: 0.251 (inactive); z-score [9]: -4.69; composite z-score [10]: -0.0045

**Q.** Which z-score [1] does the source give for `COCCOC(=O)N1C(=O)[C@@]2(c3cc(C#CC4=CCCCC4)ccc31)[C@H](c1ccc(O)cc1)N1[C@H](c3ccccc3)[C@H](c3ccccc3)OC(=O)[C@H]1[C@@H]2C(=O)Nc1nc2ccccc2s1` here?
**A.** -0.477

**Q.** And the z-score [2]?
**A.** 0.175 (inactive)

**Q.** What about the z-score [3] of the same molecule?
**A.** 0.0007 (inactive)

**Q.** What about the composite z-score [4] of the same molecule?
**A.** -0.399 (inactive)

**Q.** What about the z-score [5] of the same molecule?
**A.** 1.44 (inactive)

**Q.** What about the z-score [6] of the same molecule?
**A.** 0.297 (inactive)

**Q.** And the z-score [7]?
**A.** -0.61 (inactive)

**Q.** What about the z-score [8] of the same molecule?
**A.** 0.0717 (inactive)

**Q.** What about the z-score [9] of the same molecule?
**A.** -0.0867

**Q.** And the composite z-score [10]?
**A.** 0.0114

**Q.** Which results are given for `CCOC(=O)C[C@H]1[C@H](OC(=O)c2ccc(-c3ccccc3)cc2)[C@@H](NC(=O)c2ccc3ccccc3n2)c2cc(OCCCO)ccc2N1C(=O)c1ccccc1`?
**A.** z-score [1]: -0.576; z-score [2]: 1.11 (inactive); z-score [3]: -0.421 (inactive); composite z-score [4]: 0.421 (inactive); z-score [5]: -0.37 (inactive); z-score [6]: 0.97 (inactive); z-score [7]: 0.353 (inactive); z-score [8]: 0.287 (inactive); z-score [9]: -0.193; composite z-score [10]: -0.286

**Q.** Which z-score [1] does the source give for `NC(=O)NCC#Cc1ccc2c(c1)[C@]1(C(=O)N2)[C@H](c2ccc(O)cc2)N2[C@H](c3ccccc3)[C@H](c3ccccc3)OC(=O)[C@H]2[C@@H]1C(=O)Nc1nc2ccccc2s1` here?
**A.** 0.971

**Q.** And the z-score [2]?
**A.** 3.54 (inactive)

**Q.** And the z-score [3]?
**A.** 0.972 (inactive)

**Q.** What about the composite z-score [4] of the same molecule?
**A.** -0.579 (inactive)

**Q.** What about the z-score [5] of the same molecule?
**A.** 4.48 (inactive)

**Q.** And the z-score [6]?
**A.** 5.85 (inactive)

**Q.** What about the z-score [7] of the same molecule?
**A.** 1.04 (inactive)

**Q.** What about the z-score [8] of the same molecule?
**A.** 1.19 (inactive)

**Q.** What about the z-score [9] of the same molecule?
**A.** 0.388

**Q.** What about the composite z-score [10] of the same molecule?
**A.** 0.591

**Q.** For `CC(C)(C)OC(=O)CC[C@]1(C(=O)NCCN2CCOCC2)N=C(c2ccc(OCCCO)cc2)O[C@H]1c1ccccc1`, which z-score [1] is on record?
**A.** -0.385

**Q.** What about the z-score [2] of the same molecule?
**A.** 0.26 (inactive)

**Q.** And the z-score [3]?
**A.** 0.0457 (inactive)

**Q.** And the composite z-score [4]?
**A.** -1.63 (inactive)

**Q.** What about the z-score [5] of the same molecule?
**A.** -0.347 (inactive)

**Q.** What about the z-score [6] of the same molecule?
**A.** 0.574 (inactive)

**Q.** What about the z-score [7] of the same molecule?
**A.** -0.0656 (inactive)

**Q.** And the z-score [8]?
**A.** -0.448 (inactive)

**Q.** What about the z-score [9] of the same molecule?
**A.** 0.13

**Q.** And the composite z-score [10]?
**A.** -0.031

**Q.** Which z-score [1] does the source give for `C=CC[C@@]12N=C(c3ccc(OCCCO)cc3)O[C@@H]1c1ccccc1N(CCS(=O)(=O)c1ccccc1)C2=O` here?
**A.** 0.653

**Q.** And the z-score [2]?
**A.** 0.0618 (inactive)

**Q.** What about the z-score [3] of the same molecule?
**A.** -1.97 (inactive)

**Q.** And the composite z-score [4]?
**A.** 0.0628 (inactive)

**Q.** What about the z-score [5] of the same molecule?
**A.** -0.251 (inactive)

**Q.** What about the z-score [6] of the same molecule?
**A.** 0.379 (inactive)

**Q.** What about the z-score [7] of the same molecule?
**A.** 0.907 (inactive)

**Q.** What about the z-score [8] of the same molecule?
**A.** 1.6 (inactive)

**Q.** And the z-score [9]?
**A.** -1.07

**Q.** And the composite z-score [10]?
**A.** 0.0303

**Q.** What does the source list for `COc1ccc([Si](C)(C)[C@@H]2[C@@H](CCO)O[C@]3(C(=O)N(Cc4cccc(N5C(=O)c6ccccc6Oc6ccccc65)c4)c4ccccc43)[C@H]2C)cc1`?
**A.** z-score [1]: -1.11; z-score [2]: 1.02 (inactive); z-score [3]: -4.32 (inactive); composite z-score [4]: 0.786 (inactive); z-score [5]: 1.64 (inactive); z-score [6]: 5.08 (inactive); z-score [7]: 1.89 (inactive); z-score [8]: 1.48 (inactive); z-score [9]: -2.95; composite z-score [10]: -0.177

**Q.** What does the source list for `CC(C)N1C(=O)[C@@]2(c3ccc([N+](=O)[O-])cc3)CC(=O)N(C3CCCCC3)[C@@H]2c2ccc(CO)cc21`?
**A.** z-score [1]: 1.86; z-score [2]: 0.833 (inactive); z-score [3]: 0.927 (inactive); composite z-score [4]: -13.8 (active); z-score [5]: -0.0065 (inactive); z-score [6]: -0.466 (inactive); z-score [7]: 0.026 (inactive); z-score [8]: -0.303 (inactive); z-score [9]: 0.833; composite z-score [10]: 0.0037

**Q.** Which z-score [1] does the source give for `O=C1O[C@@H](c2ccccc2)[C@@H](c2ccccc2)N2[C@@H](c3ccc(O)cc3)[C@]3(C(=O)Nc4ccc(C#CC5=CCCCC5)cc43)[C@@H](C(=O)N3CCN(c4ncccn4)CC3)[C@H]12` here?
**A.** 1.48

**Q.** What about the z-score [2] of the same molecule?
**A.** -0.066 (inactive)

**Q.** And the z-score [3]?
**A.** -0.0922 (inactive)

**Q.** What about the composite z-score [4] of the same molecule?
**A.** -0.824 (inactive)

**Q.** What about the z-score [5] of the same molecule?
**A.** -0.0478 (inactive)

**Q.** And the z-score [6]?
**A.** 0.207 (inactive)

**Q.** What about the z-score [7] of the same molecule?
**A.** -0.289 (inactive)

**Q.** What about the z-score [8] of the same molecule?
**A.** -0.348 (inactive)

**Q.** And the z-score [9]?
**A.** -0.385

**Q.** What about the composite z-score [10] of the same molecule?
**A.** 0.118

**Q.** What does the source list for `CN1C(=O)C2C=CC(C(O)Cc3ccccc3)N(N(c3ccccc3)c3ccccc3)C2C1=O` (stereo not given)?
**A.** z-score [1]: -0.567; z-score [2]: -0.519 (inactive); z-score [3]: -1.62 (inactive); composite z-score [4]: -0.443 (inactive); z-score [5]: 0.543 (inactive); z-score [6]: 0.303 (inactive); z-score [7]: -0.804 (inactive); z-score [8]: -0.233 (inactive); z-score [9]: -0.855; composite z-score [10]: 0.0918

**Q.** Which z-score [1] does the source give for `COC(=O)[C@@]1(Cc2ccccc2)[C@H]2c3cc(C(=O)N4CCCC4)[nH]c3C[C@H]2CN1C(=O)c1ccccc1` here?
**A.** -0.6

**Q.** What about the z-score [2] of the same molecule?
**A.** 0.146 (inactive)

**Q.** What about the z-score [3] of the same molecule?
**A.** -0.89 (inactive)

**Q.** And the composite z-score [4]?
**A.** -0.171 (inactive)

**Q.** And the z-score [5]?
**A.** 0.026 (inactive)

**Q.** What about the z-score [6] of the same molecule?
**A.** 0.198 (inactive)

**Q.** And the z-score [7]?
**A.** -0.79 (inactive)

**Q.** And the z-score [8]?
**A.** -0.548 (inactive)

**Q.** And the z-score [9]?
**A.** -0.183

**Q.** What about the composite z-score [10] of the same molecule?
**A.** -0.247

**Q.** Which z-score [1] does the source give for `COc1ccc(C(O)C2C=CC3C(=O)N(c4ccccc4)C(=O)C3N2Nc2ccccc2)cc1OCc1ccccc1` (stereo not given) here?
**A.** -1.04

**Q.** And the z-score [2]?
**A.** -2.82 (inactive)

**Q.** What about the z-score [3] of the same molecule?
**A.** -1.24 (inactive)

**Q.** What about the composite z-score [4] of the same molecule?
**A.** 0.416 (inactive)

**Q.** What about the z-score [5] of the same molecule?
**A.** 1.67 (inactive)

**Q.** And the z-score [6]?
**A.** 0.0482 (inactive)

**Q.** And the z-score [7]?
**A.** -0.628 (inactive)

**Q.** And the z-score [8]?
**A.** -0.131 (inactive)

**Q.** And the z-score [9]?
**A.** -1.2

**Q.** And the composite z-score [10]?
**A.** 0.0714
